Screening results (PubChem)
F508del corr = CFTR F508del correction in bronchial cells; CFBE cells, YFP halide quenching; stimulated with forskolin plus potentiator P3; % fluorescence drop versus neutral controls; activity (quench increase), % at 7.58 µM; hit rate 0.36% among 350,000;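 active means mean added fluorescence quench of at least 8% versus neutral control, with both replicates also reaching 8%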;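 further: cells transiently co-express mutant CFTR-F508del with the halide-sensitive YFP; corrector assay measuring rescue of mutant channel to the surface after 24 h compound exposure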
SKN-1 inh = inhibitors of C. elegans SKN-1; inhibition, % at 21.8 µM; hit rate 0.49% among 360,000; C. elegans VP596 Pgst-4::GFP/RFP ratio, acrylamide-induced, 24 h; AID 624304;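 active means interference check ratio from 0.5 to 1.5 plus GFP to RFP signal ratio inhibition reaching or exceeding a fixed threshold, cut at about 30% in these data, passing the limit was not always enough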
MPTP inh = inhibitors of mitochondrial permeability transition pore; isolated mouse mitochondria, Ca2+ swelling absorbance, 30 min; inhibition, % at 10 µM; hit rate 1.4% among 360,000; AID 602449;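 active means inhibition of 50% or more, scaled per plate between neutral and stimulator controls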
ATG4B inh = ATG4B (human) cysteine protease inhibition; Q9Y4P1; hit rate 0.51% among 340,000; inhibition, % at 8.33 µM; ATG4B cleavage of LC3-PLA2, NBD-HPC fluorescence, 1 h; in the data active means inhibition above about 40%
CendR NRP1 mod = alters CendR peptide binding to human NRP-1. FAM-RPARPAR peptide binding to NRP-1, fluorescence polarization. inhibition, % at 25 µM. hit rate 0.85% among 360,000. AID 602438;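 active means inhibition or corrected inhibition above about 18%, plus a signal ratio from 0.5 to 1.5, limit read from the data, passing the limit was not always enough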
Target sequence (O14786 whole entry, looked up): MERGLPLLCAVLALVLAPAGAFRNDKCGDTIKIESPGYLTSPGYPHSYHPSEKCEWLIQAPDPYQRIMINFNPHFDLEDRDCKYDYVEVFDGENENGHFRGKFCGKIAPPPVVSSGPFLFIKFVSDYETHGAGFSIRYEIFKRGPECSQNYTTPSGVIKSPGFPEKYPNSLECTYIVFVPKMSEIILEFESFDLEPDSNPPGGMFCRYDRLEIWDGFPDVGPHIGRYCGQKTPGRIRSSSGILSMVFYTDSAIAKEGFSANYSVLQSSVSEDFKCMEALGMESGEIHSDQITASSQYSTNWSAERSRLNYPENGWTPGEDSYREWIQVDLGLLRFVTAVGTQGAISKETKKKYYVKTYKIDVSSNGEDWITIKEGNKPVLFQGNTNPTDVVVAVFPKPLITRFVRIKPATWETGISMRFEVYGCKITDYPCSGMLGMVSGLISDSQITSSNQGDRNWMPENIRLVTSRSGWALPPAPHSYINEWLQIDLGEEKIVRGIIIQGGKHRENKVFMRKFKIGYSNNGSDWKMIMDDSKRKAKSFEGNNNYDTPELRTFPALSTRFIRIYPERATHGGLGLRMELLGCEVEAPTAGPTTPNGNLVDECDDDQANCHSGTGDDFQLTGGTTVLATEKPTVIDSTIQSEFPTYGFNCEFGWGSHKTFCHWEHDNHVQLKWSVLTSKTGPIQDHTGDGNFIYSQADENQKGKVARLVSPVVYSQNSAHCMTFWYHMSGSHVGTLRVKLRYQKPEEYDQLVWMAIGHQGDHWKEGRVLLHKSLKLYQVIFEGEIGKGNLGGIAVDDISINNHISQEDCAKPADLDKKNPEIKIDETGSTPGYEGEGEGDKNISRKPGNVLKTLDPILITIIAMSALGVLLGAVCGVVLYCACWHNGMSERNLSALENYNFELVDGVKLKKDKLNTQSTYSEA
MPTP counter = mitochondrial membrane potential, counter-screen; inhibition, % at 10 µM; hit rate 78% among 5,000; isolated mitochondria, Rhodamine 123 fluorescence; shares compounds with MPTP inh; AID 624504; in the data active means inhibition above about 22%
MPTP swell DR = dose response confirmation of mitochondrial permeability transition pore inhibitors; shares compounds with MPTP inh; isolated mitochondria swelling, absorbance; IC50, µM; hit rate 58% among 780; in the data active means IC50 below about 20 µM
MPTP counter DR = active in counter-screen for permeability transition pore inhibitors; shares compounds with MPTP inh; isolated mitochondria counterscreen, fluorescence read-out; IC50, µM; hit rate 49% among 780; in the data active means IC50 below about 80 µM
Hits are given with their value. Rows were chosen to be rich in hits. Some 2.7% of all compounds tested hit in one or more screens of this group.

For CC(C)c1ccc(NC(=O)N(CCc2nc3ccccc3[nH]2)C2CCCC2)cc1 the results were SKN-1 inh inactive, MPTP inh 58, ATG4B inh inactive, CendR NRP1 mod inactive and MPTP counter 81.
`COCC(C)NC(=O)c1cc2cccc([N+](=O)[O-])c2[nH]1` (stereo not given) gave F508del corr inactive, SKN-1 inh inactive, MPTP inh inactive, ATG4B inh inactive and CendR NRP1 mod inactive.
`Cc1nc(NCCN2CCOCC2)c2oc3ccccc3c2n1` gave SKN-1 inh inactive, MPTP inh inactive, ATG4B inh inactive and CendR NRP1 mod inactive.
CCN(CC)S(=O)(=O)c1cc([N+](=O)[O-])ccc1NNC(=O)Nc1ccc(F)cc1 was read as SKN-1 inh inactive, MPTP inh 85.6, ATG4B inh inactive, CendR NRP1 mod inactive and MPTP counter 91.6.
For C[C@H]1CN([C@@H](C)CO)C(=O)c2cc(NC(=O)Nc3ccc(F)cc3)ccc2O[C@@H]1CN(C)S(=O)(=O)c1cn(C)cn1 the results were F508del corr inactive.
CCCn1c(O)c(/C=C2\C=NN=C2c2ccccc2)sc1=S was read as SKN-1 inh inactive, MPTP inh inactive, ATG4B inh inactive and CendR NRP1 mod inactive.
Screening c1ccc2c(c1)oc1c(NCc3ccc4c(c3)OCO4)ncnc12 returned SKN-1 inh inactive, MPTP inh 84.5, ATG4B inh inactive, CendR NRP1 mod inactive and MPTP counter 109.9.
For Cc1ccc(S(=O)(=O)N(C)C[C@H]2OCCCC[C@H](C)Oc3ccc(NS(=O)(=O)c4c(C)noc4C)cc3C(=O)N([C@@H](C)CO)C[C@H]2C)cc1 the results were F508del corr inactive.
`Cc1ncc(CO)c(/C=N/NC(=S)Nc2ccc(Cl)c(Cl)c2)c1O` gave F508del corr inactive, SKN-1 inh inactive, MPTP inh 87.3, ATG4B inh inactive, CendR NRP1 mod inactive and MPTP counter 69.6.
CN(Cc1cccs1)c1ncnc2sccc12 was read as SKN-1 inh inactive, MPTP inh 57, ATG4B inh inactive, CendR NRP1 mod inactive and MPTP counter 63.
Screening C[C@@H](O)C#Cc1ccc([C@H]2[C@@H](CO)N3CCCCN(C(=O)Nc4ccccc4)C[C@@H]23)cc1 returned F508del corr inactive.
O=c1cc(C(F)(F)F)[nH]c2c(C(F)(F)F)cccc12 was read as SKN-1 inh inactive, MPTP inh 63.6, ATG4B inh inactive, CendR NRP1 mod inactive and MPTP counter 97.7.
For COc1ccc(C#Cc2ccc([C@@H]3[C@H]4CN(S(=O)(=O)c5cn(C)cn5)CCCCN4[C@H]3CO)cc2)cc1 the results were F508del corr inactive.
`Cc1cccc(S(=O)(=O)N2CC[C@@H]3[C@H]2c2cc(C4=CCCCC4)ccc2N[C@@H]3CO)c1` gave F508del corr inactive.
`CCn1nccc1C(=O)Nc1cc(Cl)cc(Cl)c1` gave SKN-1 inh inactive, MPTP inh 66, ATG4B inh inactive, CendR NRP1 mod inactive and MPTP counter 75.
Screening CN(C)C(=O)c1ccc(-c2ccc([C@H]3[C@H](CO)N4C(=O)CN(C(=O)CC5CC5)C[C@@H]34)cc2)cc1 returned F508del corr inactive.
For N=c1n(Cc2ccc(Cl)cc2)c2ccccc2n1CC(O)COc1ccccc1 (stereo not given) the results were F508del corr inactive, SKN-1 inh inactive, MPTP inh 77.7, ATG4B inh inactive, CendR NRP1 mod inactive and MPTP counter 26.7.
`Cc1ccc(S(=O)(=O)N2[C@H](c3cccc(Cl)c3)CC(=O)[C@@H]3CN(S(=O)(=O)c4ccccc4C)[C@H](c4ccc(Cl)cc4)C[C@@H]32)cc1` gave F508del corr inactive, SKN-1 inh inactive, MPTP inh 81, CendR NRP1 mod inactive and MPTP counter 69.
For N#CC(C#N)=NNc1ccc(S(=O)(=O)N2CCCCC2)cc1 the results were SKN-1 inh inactive, MPTP inh 89.1, ATG4B inh inactive, CendR NRP1 mod inactive and MPTP counter 91.5.
CCOC(=O)c1c(NC(=O)C2CCCCC2)sc2c1CCN(CC)C2 was read as F508del corr inactive, SKN-1 inh inactive, MPTP inh 58.4, ATG4B inh inactive, CendR NRP1 mod inactive, MPTP counter inactive, MPTP swell DR 15.3 and MPTP counter DR inactive.
`CCOc1ccc(C(=O)NCC(=O)NNC(=O)CN(C)S(=O)(=O)c2ccc(Cl)cc2)cc1OCC` gave F508del corr inactive, SKN-1 inh inactive, MPTP inh inactive, ATG4B inh inactive and CendR NRP1 mod inactive.
CCCC(=O)c1ccc(N2CCN(C(=O)c3ccccc3Br)CC2)c(F)c1 was read as SKN-1 inh inactive, MPTP inh 79.7, ATG4B inh inactive, CendR NRP1 mod inactive and MPTP counter 65.6.
For C(=NN=Cc1c[nH]c2ccccc12)c1c[nH]c2ccccc12 the results were F508del corr inactive, SKN-1 inh inactive, MPTP inh inactive and CendR NRP1 mod inactive.
`CN(CC(=O)Nc1ccccc1Br)CC(=O)Nc1ccccc1-c1ccccc1` gave F508del corr inactive, SKN-1 inh inactive, MPTP inh inactive, ATG4B inh inactive and CendR NRP1 mod inactive.
O=C(Nc1ccccc1)Nc1csc2ccccc12 was read as F508del corr inactive, SKN-1 inh 35, MPTP inh 84, ATG4B inh inactive, CendR NRP1 mod inactive and MPTP counter 85.
Screening CC(=O)Nc1ccc(CCc2nc3ccccc3[nH]2)cc1 returned F508del corr inactive, SKN-1 inh inactive, MPTP inh inactive, ATG4B inh inactive and CendR NRP1 mod inactive.
Screening O=C(Nc1ccccc1Cl)Nc1ccccc1Cl returned F508del corr inactive, SKN-1 inh inactive, MPTP inh inactive, ATG4B inh inactive and CendR NRP1 mod inactive.
COc1ccc(C)cc1Nc1n[n+](-c2ccccc2)c(-c2ccc(N(C)C)cc2)s1 was read as F508del corr inactive, SKN-1 inh inactive, MPTP inh 88.8, ATG4B inh inactive, CendR NRP1 mod inactive and MPTP counter 100.0.
COc1ccc(NC(=O)N(C)C[C@H]2OCCCC[C@@H](C)Oc3ccc(NS(C)(=O)=O)cc3C(=O)N([C@H](C)CO)C[C@@H]2C)cc1 was read as F508del corr inactive.
Screening CCc1ccc(NC(=S)NC(=O)c2c(-c3ccccc3Cl)noc2C)cc1 returned F508del corr inactive, SKN-1 inh inactive, MPTP inh inactive, ATG4B inh inactive and CendR NRP1 mod inactive.
COc1ccccc1-c1ccc2c(c1)[C@H]1[C@H](CCN1C(=O)C1CCOCC1)[C@@H](CO)N2 was read as F508del corr inactive.
